HT1080-NT tox: kills 2HG-producing HT-1080-NT fibrosarcoma cells. HT-1080-NT fibrosarcoma viability, CellTiter-Glo ATP luminescence, 48 h. Potency, µM (titrated, usually from 46.1 µM), for the others: at the top dose activity, negative = less viability, actives largely listed as cytotoxic. 1.6% of 360,000 active. AID 686970;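 note: NT is the 2HG producing partner of a matched IDH1 knockdown line; 0% = DMSO-treated cells and -100% = media-only wells without cells; nearly all actives have a fitted effect of over 55% in size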
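Compounds were tested in concentration-response format on HT-1080-NT cells for 48 hours at 37 degrees C. Cell viability came from CellTiter-Glo luminescence; curves were classified by r2, response magnitude and activity.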
KB-V1 cytotox: kills drug-selected multidrug resistant KB-V1 cells | KB-V1 MDR cells viability, CellTiter-Glo, 72 h | 3.4% of 400,000 active | Potency, µM (series often up to 46.1 µM), usual class: cytotoxic; note: nearly all actives have a fitted effect of over 60% in size
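In this primary screen, KB-V1 cells overexpressing P-gp are incubated with library compounds (lowest to highest concentration) for 72 h at 37 degrees C before a luminescent ATP viability read.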
TDP1 cell noCPT: qHTS for Inhibitors of human tyrosyl-DNA phosphodiesterase 1 (TDP1): qHTS in cells in absence of CPT | DT40 Tdp1-/- hTDP1 cells, no CPT, ATP luminescence, 48 h | Potency, µM (series often up to 46.2 µM), without a hit: at the highest dose activity change, negative = growth inhibition, most hits filed as inhibitors | 15% of 420,000 active | AID 686978, 2013; note: nearly all actives have a fitted effect of over 55% in size
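Seeded 400 DT40-hTDP1 cells/well (vehicle DMSO, no 20 nM CPT); pinned compounds; ≥48 hr at 37 °C; CellTiter-Glo luminescence as viability measure.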
HT1080 IDH1KD tx: HT-1080 IDH1 knockdown cell toxicity (counter line); HT-1080 IDH1 knockdown viability, ATP luminescence, 48 h; Potency, µM (top dose mostly 46.1 µM), inactives show at the highest dose activity, negative = toxicity, most hits filed as cytotoxic; 2% of 360,000 active; AID 686971;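 note: 0% = DMSO wells and -100% = cell-free medium wells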
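HT-1080-IDH1KD cells (IDH1 knocked down), 750/well in RPMI with 5% FBS, treated with compound 48 h at 37 degrees C. Viability by CellTiter-Glo luminescence, normalised to DMSO and no-cell wells; concentration-response curves classed.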
KB-3-1 tox: kills parental KB-3-1 adenocarcinoma cells; AID 1347075; Potency, µM (series often up to 46.1 µM), actives largely listed as cytotoxic; KB-3-1 viability, CellTiter-Glo ATP luminescence, 72 h; 1.4% of 400,000 active; note: nearly all actives have a fitted effect of over 60% in size
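Here the drug-naive KB-3-1 line serves as comparator for MDR sub-line selectivity; cells received compound titrations, 72 h at 37 °C, then CellTiter-Glo readout.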
DT40 TDP1 CPT: growth inhibition of DT40 Tdp1-/-;hTDP1 cells with camptothecin (screen for TDP1 inhibitors) | chicken DT40 Tdp1-/-;hTDP1 cells + 20 nM CPT, ATP luminescence, 48 h | Potency, µM (highest dose often 46.2 µM), inactives show at the top dose activity change, negative = growth inhibition, actives largely listed as inhibitors | 12% of 420,000 active; note: nearly all actives have a fitted effect of over 55% in size
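Cell growth measured by CellTiter-Glo luminescence after a minimum 48 h, 37 C compound exposure with 20 nM CPT in Tdp1-knockout DT40 cells stably expressing hTDP1, seeded 400/well; qHTS titration format.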
* hit, by the source's call; i = inactive; u = inconclusive; x = not tested or not shown; [ ] = another dose, or the depositor's remark. Most compounds without a hit are left out; they make up all but 19% or so of the library. Calls come from the whole dose curve; as a rule, active = well fitted curve in the direction sought with a large enough effect; inconclusive = small, poorly fitted or top-dose-only effect, or another doubt; inactive = no such curve, though single readings can be large; an effect the other way counts as inactive or inconclusive. Unless noted, % is set by controls: 0 for no effect and ±100 for the full control effect; potency is the fitted concentration of half-maximal effect.

SMILES	HT1080-NT tox	KB-V1 cytotox	TDP1 cell noCPT	HT1080 IDH1KD tx	KB-3-1 tox	DT40 TDP1 CPT
CCc1nc2c(OCC(=O)c3ccc(Cl)cc3Cl)cccn2c1N(C=O)Cc1ccccc1	-10%	i	u	-12%	i	21µM*
CCOc1ccc(NC(=O)c2cc(=O)c3cc(CC)ccc3o2)cc1	x	i	10%	x	i	-3%
O=C(Nc1ccncc1)C1CCN(S(=O)(=O)c2ccc(Cl)c(C(F)(F)F)c2)CC1	2%[9.24 µM]	u	15µM*	-18%	5.8µM*	16µM*
COc1cc2c(cc1OC)CN(C(=O)c1ccc([N+](=O)[O-])o1)CC2	13µM*	u	u	u	i	u
Cc1ccc2cc(C(c3nnnn3Cc3ccccc3)N3CCN(c4ccccc4)CC3)c(=O)[nH]c2c1 (configuration not stated)	-3%	u	u	-2%	i	13µM*
O=C(Nc1nccs1)c1ccc(S(=O)(=O)N2CCOCC2)cc1	3%	i	16µM*	-15%	i	u
O=S(=O)(c1ccc2c(c1)CCCC2)N1CCN(c2nc(-c3cccs3)nc3ccccc23)CC1	x	i	u	x	u	u
O=C(CS(=O)(=O)c1ccc(Cl)cc1)Nc1nccs1	7%	i	u	-13%	i	-4%
CCSC1=C(C#N)C2(CCCCC2)C(C#N)=C(N)N1	-17%	u	u	-7%[9.24 µM]	u	-15%
Cc1oc(-c2ccccc2Cl)nc1CSCC(=O)N1CCCC1	-19%	u	13µM*	u	u	u
Cc1nn2c3c(cnc2c1-c1ccc(Cl)cc1)C(=O)CC(c1ccco1)C3 (configuration not stated)	-1%	5.8µM*	-12%	-2%	i	u
Cc1ccc(Cl)cc1-c1cc(C(=O)NCc2ccc(C(F)(F)F)cc2)[nH]n1	u	i	16µM*	u	i	21µM*
CCCCCCCCCCCC(=O)[O][Sn]([CH2]CCC)([CH2]CCC)[O]C(=O)CCCCCCCCCCC	x	x	0%	x	x	-11%
O=C(COc1ccccc1C(=O)Nc1ccccc1)Nc1cccc(Cl)c1	-27%	x	18µM*	-17%	x	18µM*
O=C(Nc1cc(C(F)(F)F)ccc1N1CCCC1)c1ccc2c(c1)OCO2	-19%	i	u	-11%	i	-19%
CCCCCCn1c(O)c(/C=C2\C=NN=C2c2ccccc2)sc1=S	-13%	u	23µM*	u	i	u
CCOC(=O)c1sc(NC(=O)C2CCCCC2)nc1C	27%	i	u	10%	i	2%
CCOc1ccccc1NC(=O)COc1cccc2c(=O)n(CCOC)ccc12	x	u	13µM*	x	i	12µM*
COc1cc(C)c(Cl)cc1S(=O)(=O)n1cnc(C)c1	8%	i	-13%	0%	i	-7%
O=C(N/N=C/c1ccc2c(c1)OCO2)c1cc(-c2ccc(F)cc2)nc2ccccc12	u	8.2µM*	9.2µM*	u	u	15µM*
O=C(COc1ccccc1)N1CCN(S(=O)(=O)c2ccc(Br)cc2)CC1	5%	i	-29%	1%	i	0%
CN1CCN(Cc2ccc(Sc3ccc(Cl)cc3)c([N+](=O)[O-])c2)CC1	-28%	u	15µM*	u	u	u
CC1(C)SC(=S)N(NC(=O)Nc2cccc3ccccc23)C1N(O)C(=O)Nc1ccccc1 (configuration not stated)	u	u	16µM*	u	u	u
CN(Cc1ccccc1)c1ccc(C=O)cc1	x	i	u	x	i	u
N#CCCn1c(=O)c(-c2ccc(F)cc2)nc2cnc(OCc3ccccc3)nc21	x	x	16%	x	x	8%
SMILES	HT1080-NT tox	KB-V1 cytotox	TDP1 cell noCPT	HT1080 IDH1KD tx	KB-3-1 tox	DT40 TDP1 CPT
CCOC(=O)[C@]12CCC=C1N(Cc1ccc3c(c1)OCO3)C(=O)[C@H](CC(=O)NCCc1ccccc1OC)C2	-23%	i	u	-16%	i	u
Clc1ccc(C2Nc3cccc4cccc(c34)N2)cc1Cl	-4%	i	u	0%	i	u
NS(=O)(=O)c1ccc(CCNC(=O)c2ccc3nc(CCc4ccccc4)oc3c2)cc1	x	x	-8%	x	x	u
O=C(O)Cn1nnnc1SCC(=O)Nc1ccc(F)cc1F	9%	u	16%	15%	i	-4%
COCc1cccc(-c2csc(C(C)(O)c3ccccc3)n2)c1 (configuration not stated)	10%	i	u	-22%	i	u
CC(C)C(NS(=O)(=O)c1ccc2c(c1)oc(=O)n2C)C(=O)NCCc1ccccc1 (configuration not stated)	x	i	-5%	x	i	-11%
Cn1c(C2CCC2)nc2cc(C(=O)N3CCOc4ccccc4C3)cc(NC(=O)C3CCCO3)c21 (configuration not stated)	x	x	-7%	x	x	24%[9.04 µM]
CC(C)(C)NC(=O)C(C1CC1)n1c(=O)c(-c2cc3ccccc3[nH]2)nc2ccccc21 (configuration not stated)	u	u	u	u	u	18µM*
O=C(NCc1ccccc1)[C@@H]1CCCN1C(=O)[C@@H]1CCCN1C(=O)c1cccs1	10%	i	-41%	20%	u	-44%
CCOC(=O)[C@]12CCCC=C1N(CCc1ccc(OC)c(OC)c1)C(=O)[C@H](CC(=O)NCC13CC4CC(CC(C4)C1)C3)C2	-21%	u	16µM*	u	u	15µM*
CC1=CC(C)(C)NC(=S)N1c1ccc([N+](=O)[O-])cc1	-27%	i	21µM*	u	i	29µM*
CC(=O)COc1cc2c(-c3cc4ccccc4o3)cc(=O)oc2cc1C	-3%	i	-20%	-7%	i	-21%
O=C(O)c1ccn2c(C(=O)c3ccccc3)c(-c3ccccc3)cc2c1	-26%	i	-11%	u	i	0%
COCCCNC(=O)Cn1c(=O)n(-c2ccccc2)c(=O)c2c1c1cc(OC)ccc1n2C	x	i	-15%	x	i	-5%

From PubChem
